In the library only some 1.7% were active in any assay of this set; here they are far more common.
NOD2 RIPK2 PPI: NOD2-RIPK2 protein interaction inhibition. O43353. CHO BLA complementation NOD2-RIPK2, CCF4 ratio. inhibition, % at 4.98 µM. 0.38% of 360,000 active; in the data active = inhibition above about 21%
TLR4 MyD88 comp: TLR4-MyD88 interaction inhibition in cells | HeLa CL3-4 TLR4/MyD88 BLA complementation, FRET ratio | 0.18% of 200,000 active | O00206+Q99836 | inhibition, % at 8.4 µM; in the data active = inhibition above about 25%
TLR9-MyD88 block: inhibitors of human TLR9-MyD88 binding | Q9NR96+Q99836 | CHO BLA complementation TLR9-MyD88, CCF4 FRET ratio | inhibition, % at 4.98 µM | 0.21% of 340,000 active;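 active = inhibition above the mean over all tested compounds plus 3 SD, cut at about 21% in these data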
ABCB6 inh 2: inhibitors of human ABC transporter ABCB6. Q9NP58. K562-ABCB6 porphyrin accumulation, flow cytometry, 1 h; stronger effect = lower value. fluorescence ratio to DMSO, % at 10 µM. 0.19% of 360,000 active. AID 602162;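 active = fluorescence ratio to DMSO below 75%, the collection mean minus 3 SD; inconclusive = too few cells collected in the well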;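 also: signal is porphyrin accumulated inside mitochondria; lower ratio means ABCB6 inhibition with less porphyrin fluorescence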
Myeloid diff 2: promotes myeloid progenitor differentiation. ER-HoxA9 myeloid progenitors, lysozyme-GFP differentiation, flow cytometry. calls only at 10 µM. 1% of 360,000 active. AID 624256;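 active = normalized GFP-positive differentiation at or above the plate's own cutoff, the solvent-only control mean plus 3 SD; inconclusive = no clear call, values can overlap the other calls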;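 also: cells exposed to compound for four days before flow analysis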
NOD2 RIPK2 conf: confirmation of human NOD2-RIPK2 interaction inhibitors; shares compounds with NOD2 RIPK2 PPI; CHO cells, NOD2-RIPK2 BLA complementation, CCF4 FRET; inhibition, % at 4.98 µM; 70% of 1,200 active; AID 624370;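 active = mean inhibition across replicates above a set limit taken from the earlier primary screen, cut at about 21% in these data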
NOD2 BLA counter: hits BLA reporter in NOD2-RIPK2 inhibitor counterscreen; shares compounds with NOD2 RIPK2 PPI; CHO BLA reporter, CCF4 FRET ratio; inhibition, % at 4.98 µM; 57% of 1,200 active;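 active = mean inhibition above the low-control mean inhibition plus three low-control SD, cut at about 11% in these data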
Hits are given with their value; n = inactive; u = inconclusive; x = no result shown; + = active, no number.

SMILES	NOD2 RIPK2 PPI	TLR4 MyD88 comp	TLR9-MyD88 block	ABCB6 inh 2	Myeloid diff 2	NOD2 RIPK2 conf	NOD2 BLA counter
CC(=O)OC1(C)CC(C)C(=O)C(C(O)CC2CC(=O)NC(=O)C2)C1 (stereo not drawn)	28	x	n	n	n	23	n
C[C@]12CCC3C(CC[C@H]4C[C@H](O)[C@H](O)C[C@]34C)C1CC[C@@H]2O (stereo partly drawn)	n	x	n	n	n	x	x
CCC(c1nnnn1Cc1ccccc1)N1CCC2(CC1)C(=O)NCN2c1ccccc1 (stereo not drawn)	n	x	x	n	n	x	x
CCOC(=O)[C@]12Cc3cc(C)ccc3[C@H]1N(C1CCCCC1)C(=O)c1cc(OC)ccc12	62	x	x	n	u	73	n
CC(=O)OC1C(=O)OCC23CCC4(C)OC4C2OC2CC(OC(=O)C=CC=CC(=O)OCCC1C)C3(C)C21CO1 (stereo not drawn)	31	x	n	n	u	25	n
CC(=O)OC1C(O)C(C)OC(OC2C(OC(=O)C3CCC4C(C3)OC3(CC(OC(=O)/C=C/c5ccccc5)C(C)CO3)C43CO3)OC(C)C(O)C2OC(C)=O)C1O (stereo not drawn)	23	x	n	n	x	28	n
COc1cc(/C=C/[N+](=O)[O-])ccc1O	42	n	n	n	+	44	n
CCOC(=O)[C@]12Cc3cc(OC)ccc3[C@H]1N(C1CCCCC1)C(=O)c1cc(OC)ccc12	40	x	x	n	u	26	n
COC(=O)C1=C(c2cccc(Cl)c2)C[C@@H]2CC[C@H]1N2C(=O)N1CCCC1	n	x	n	n	n	x	x
COc1ccc(CN2CCN(C(=O)Cc3ccccc3)CC2)c(OC)c1	n	n	n	n	n	x	x
CCC(C)C1N=C(c2ccccc2)c2cc(Cl)ccc2N(CC(=O)NCc2ccco2)C1=O (stereo not drawn)	n	n	n	n	n	x	x
COc1ccc(-n2c(O)c(/C(C)=N/Nc3ccccc3)c(=O)[nH]c2=O)cc1	n	x	n	n	n	x	x
CCN(CC)CCO	n	x	n	n	n	x	x
O=C1NC(=O)N(c2ccc(F)cc2)C(=O)/C1=C/c1ccc(N2CCOCC2)cc1	n	n	n	n	n	x	x
c1ccc(CN2COC3CCCCCC32)cc1 (stereo not drawn)	n	x	x	n	n	x	x
c1cc2c(cc1-c1ccc3c(c1)OCO3)CNCc1cnnn1-2	n	x	x	n	n	x	x
COC(=O)C12OCC34C(CC5C(C)=C(O)C(=O)CC5(C)C3C(O)C1O)OC(=O)C(OC(=O)/C=C(\C)C(C)C)C24 (stereo not drawn)	29	x	n	n	x	24	n
CCOC(=O)[C@]12Cc3ccccc3[C@H]1N(C)C(=O)c1cc(OC)ccc12	n	x	x	n	n	x	x
CCOP(=O)(CCP(=O)(OCC)OCC)OCC.C[CH2][Sn]([Cl])([Cl])[CH2]C	25	x	n	n	x	51	n
COC(=O)C1=C(c2ccc(F)cc2OCc2ccccc2)C[C@@H]2CC[C@H]1N2C(=O)NCc1cccc(C(F)(F)F)c1	n	x	n	n	n	x	x
COc1ccc(CC2NCC(O)C2OC(C)=O)cc1 (stereo not drawn)	35	x	n	n	n	32	n
CCOc1cc(C=O)ccc1O	n	x	n	n	n	x	x

Assay outcomes from PubChem BioAssay.
